A selection: hits, their analogues and other compounds. The true share with any hit is near 11%.
BAZ2B inh: BAZ2B (human) inhibition. Q9UIF8. AlphaScreen BAZ2B-H3K14Ac peptide displacement. Potency, µM (top dose mostly 114 µM), for the others: top-dose activity change, negative = inhibition, hits mostly inhibitors. actives 4.4% (n = 360,000). AID 504333; further: on the % scale 0 is the no-effect control and ±100 the full control effect; nearly all actives have a fitted effect of over 60% in size
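BAZ2B 50 nM plus b-H3(5-23)K14Ac 50 nM, PBS pH 7.4/0.01% Tween-20, 30 min RT; compound added (max 110 uM), 30 min RT; streptavidin donor/Ni-chelate acceptor beads 10 ug/mL final, 20 min dark; AlphaScreen read.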
VDR inhibitor: blocks the human vitamin D receptor; actives 0.93% (n = 400,000); VDR-SRC2-3 peptide fluorescence polarization, 2 h; P11473; Potency, µM, for inactives: max response, negative = inhibition, most hits filed as inhibitors; AID 504847; further: on the % scale 0 is the no-effect control and ±100 the full control effect
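VDR–SRC2-3 interaction, FP format. Cmpds 23 nl via pintool, brief spin, 2 h ambient incubation.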
JMJD2A Tudor: JMJD2A Tudor domain (human) inhibition; O75164; AlphaScreen JMJD2A-Tudor / H3K4me3 peptide binding; Potency, µM (highest dose often 114 µM), inactives show at the highest dose activity change, negative = inhibition, hits mostly inhibitors; actives 4.4% (n = 390,000); AID 504339; further: on the % scale 0 is the no-effect control and ±100 the full control effect; nearly all actives have a fitted effect of over 50% in size
PLK1 PBD block: blocks phosphopeptide binding to human PLK1 polo-box domain. P53350. Plk1 PBD binding of FITC phosphopeptide, fluorescence polarization. Potency, µM, without a hit: max response, negative = inhibition, actives largely listed as inhibitors. actives 2.8% (n = 360,000). AID 720504; further: series mostly up to about 57 µM; on the % scale 0 is the no-effect control and ±100 the full control effect; nearly all actives have a fitted effect of over 65% in size
HP1b binding inh: inhibitors of HP1-beta chromodomain binding to methylated histone tails; Potency, µM (highest dose often 114 µM), without a hit: top-dose activity change, negative = inhibition, most hits filed as inhibitors; AID 540317; AlphaScreen HP1-beta / biotin-H3K9me3 peptide binding; actives 0.56% (n = 390,000); further: nearly all actives have a fitted effect of over 70% in size
Target sequence (P83916 whole entry, looked up): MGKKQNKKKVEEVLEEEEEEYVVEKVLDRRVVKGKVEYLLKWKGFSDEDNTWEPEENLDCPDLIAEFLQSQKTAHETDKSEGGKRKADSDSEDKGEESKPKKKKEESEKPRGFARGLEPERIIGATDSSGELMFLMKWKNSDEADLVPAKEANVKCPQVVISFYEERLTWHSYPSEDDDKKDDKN
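AlphaScreen: HP1-beta (50 nM) preformed 30 min with biotin-H3(1-18)K9me3 peptide (50 nM) in PBS pH 7.4, 0.01% Tween-20. Compound added for 30 min at RT, then streptavidin donor/nickel chelate acceptor beads (10 ug/mL) for 30 min.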
G9a inh: blocks human histone lysine methyltransferase G9a; Potency, µM (highest dose often 102 µM), inactives show at the highest dose activity, negative = inhibition, usual class: inhibitors; Q96KQ7; G9a H3K9 monomethylation, AlphaScreen, 2 h; AID 504332; actives 8.8% (n = 350,000); further: on the % scale 0 is the no-effect control and ±100 the full control effect; nearly all actives have a fitted effect of over 75% in size
Target sequence (Q96KQ7 913-1193 limits assumed): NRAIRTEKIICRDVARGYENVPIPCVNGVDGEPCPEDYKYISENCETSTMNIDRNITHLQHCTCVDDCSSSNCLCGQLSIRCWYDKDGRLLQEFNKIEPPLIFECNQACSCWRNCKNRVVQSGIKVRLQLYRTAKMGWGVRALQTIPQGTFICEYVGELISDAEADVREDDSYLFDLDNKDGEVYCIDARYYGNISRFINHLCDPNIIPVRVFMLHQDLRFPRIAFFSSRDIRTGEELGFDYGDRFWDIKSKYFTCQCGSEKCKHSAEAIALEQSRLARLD
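Step 1: enzyme (final 20 nM) with compound, 15 min RT. Step 2: substrate peptide 500 nM and SAM 20 uM, 2 h RT. Step 3: anti-H3K9me1 antibody and AlphaScreen beads, 10 min, then plate read.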
* hit, by the source's call; ? = inconclusive; · = no result given; ! = not confirmed by another sample; [ ] = remark or other dose. The call rests on the fitted dose curve; in most records, active means well fitted curve in the direction sought with a large enough effect; inconclusive means small, poorly fitted or top-dose-only effect, or another doubt; inactive means no such curve, though single readings can be large; an effect the other way counts as inactive or inconclusive. Potency means the concentration at half of the fitted maximal effect.

SMILES	BAZ2B inh	VDR inhibitor	JMJD2A Tudor	PLK1 PBD block	HP1b binding inh	G9a inh
O=C(COC(=O)/C=C/c1cccc(Br)c1)NCCc1ccccc1	-4%	1%	-2%	2%	25%	0%
O=C(CCc1nc2ccccc2s1)NC1CCOC1=O (stereo not drawn)	14%	-16%	-9%[11.4 µM]	24µM*	-11%	40%[59 µM]
Cc1ccc(C(=O)ON=C2CCN(S(=O)(=O)c3ccccc3)CC2)cc1	0%	?	?	27µM*	-10%	113%[59 µM]
O=C(/C=C/[C@H]1O[C@@H](n2cnc3c(NC(=O)c4ccccc4)ncnc32)[C@H](O)[C@@H]1O)NCC1CCCCC1	·	·	·	1%	·	·
COc1ccc(C(c2nnnn2Cc2ccc(F)cc2)N2CCN(c3ccc(OC)cc3)CC2)cc1 (stereo not drawn)	?	9%	?	-1%	?	32µM*
O=C(COc1ccccc1)Nc1ccc(S(=O)(=O)N2CCCC2)cc1	0%	-23%	-1%	-5%	32%	50µM*
CC1(C)CC(O)(CNCc2ccc3c(c2)OCO3)CCO1 (stereo not drawn)	-5%	-8%	-14%	-5%	33%	14%
C(=N\Nc1nn[nH]n1)/c1ccccc1	?	2%	89µM*	-7%	27%	35µM*
Cc1[nH]c2ccc(C(=O)N3CCCC3)cc2c1C	-20%[57.1 µM]	-2%	-10%	-14%	29%	-36%
COc1cc(/C=C2\SC(=S)N(C(C(=O)O)c3ccccc3)C2=O)cc(OC)c1OC (stereo not drawn)	?	?	-31%	?	-16%	?
Cc1cccc(CN2CCNC2=O)c1	1%	8%	4%	-4%	35%	?
N#CC(C#N)=C1c2cc(S(N)(=O)=O)ccc2-c2ccc(S(N)(=O)=O)cc21	-37%	?	-8%	-5%	36%	18µM*
COc1cc(C(=O)NC2CCCC(C)C2C)ccc1OCC(=O)N1CCOCC1 (stereo not drawn)	-5%	-2%	16%	5%	20%	-39%[12.7 µM]
COCCn1c(=S)[nH]c2cc(C(=O)N3CC(C)CC(C)C3)ccc2c1=O (stereo not drawn)	-31%	-15%	-11%	-15%	42%	-3%
Cc1cc(C(=O)Nc2cccc3cccnc23)ccc1[N+](=O)[O-]	-15%	11%	-8%	0%	24%	·
CCc1nn(CC(=O)NC2CCN(Cc3ccccc3)CC2)c(=O)c2cc3cc(F)ccc3n12	-10%[57.1 µM]	4%	-10%	-7%	30%	45µM*
ON=Cc1cccn1-c1ccccc1	50µM*	-11%	-33%	-3%	-10%	-36%[59 µM]
NC(=O)CC(NC(=O)c1ccccc1)c1ccc(NCC2CC2)c([N+](=O)[O-])c1 (stereo not drawn)	1%	-4%	-25%	-9%	18%	-1%[12.7 µM]
C(=NNc1nnn(Cc2ccccc2)n1)c1ccccc1	·	·	·	-2%	·	·
CC(C)(/C=N/O)/[N+]([O-])=C/c1ccco1	0%	-5%	-11%	4%	26%	-24%
Fc1ccc(CNc2ccc(CNc3ncn[nH]3)cc2)cc1	-32%	-1%	-30%	-1%	5%	8%
CCOc1ccc(NC(=S)C(C#N)=C2N(C)c3ccccc3N2C)cc1	-31%	-14%	0%	4%	24%	32µM*
N=c1sccn1CC(=O)Nc1cccc(S(=O)(=O)N2CCCCCC2)c1	·	18%	-27%	-15%	12%	-37%
CCCCn1c(=O)nc2n(-c3ccc(Cl)cc3)c3ccccc3cc-2c1=O	7%	-10%	4%	-8%	34%	40µM*
CCOc1ccc(S(=O)(=O)N2CCOCC2)cc1NS(=O)(=O)c1ccc(OC)c([N+](=O)[O-])c1	8%	-14%	0%	-7%	35%	-34%
SMILES	BAZ2B inh	VDR inhibitor	JMJD2A Tudor	PLK1 PBD block	HP1b binding inh	G9a inh
O=C(CC1C(=O)NCCN1Cc1ccccc1)NC1CCCCCC1 (stereo not drawn)	-10%	12%	-26%	-24%	19%	18%[59 µM]
C=CCn1c(=O)c(CCC(=O)Nc2ccc(N3CCOCC3)cc2)nc2cc(C(F)(F)F)ccc21	-8%	-26%	35µM*	21µM*	-21%	·
CC1=NN(c2ccc(Cl)c(C(=O)O)c2)C(=O)C1	-26%	-24%	56µM*	-29%	-38%	50µM*
O=C(/C(=N\Nc1ccccc1)Sc1nnnn1-c1ccccc1)c1ccccc1	?	-9%	-24%	-1%	24%	21%[59 µM]
CCN(CC)Cc1oc(-c2ccccc2)cc1C(=O)O	-6%	-25%	56µM*	?	-8%	·
COc1ccc(C(=O)Nc2ccccc2C(=O)NC(Cc2ccc(O)cc2)C(=O)NNC(=O)c2ccncc2)cc1 (stereo not drawn)	?	6%	-12%	-23%	20%	1.4µM*
C#CCOCCOCCOCCNc1nc(N2CCN(C(=O)C([C@@H](C)CC)n3cc(C(N)COC(=O)C(F)(F)F)nn3)CC2)nc(N2CCN(C(=O)[C@H](CCCCN)n3cc(C(N)[C@H](C)CC)nn3)CC2)n1 (stereo partly drawn)	·	-9%	56µM*	-2%	18%	·
O=C(CN1CCNCC1)N1CCOCC1	·	·	·	-3%	·	·
C=CCc1cc(C)ccc1OCCOCCN1CCN(C)CC1	50µM*	-6%	7.9µM*	-6%	?	14µM*
CCOC(=O)Cc1c(C)nc2cc(C)nn2c1C	5%	23%	-12%	-8%	34%	28%[59 µM]
CCc1ccc(NC(=O)C2CCN(S(=O)(=O)c3ccc4c(c3)CC(C)N4C(C)=O)CC2)cc1 (stereo not drawn)	-27%	-6%	-18%	-4%	23%	2%
O=c1c2ccccc2c(-c2cccc(C(F)(F)F)c2)nn1-c1ccccc1	5%	8%	39%	4%	75%	81%
CCOC(=O)CSc1nnc(CNc2ccccc2Cl)n1-c1ccccc1	·	-5%	?	-8%	17%	-9%[59 µM]
Cc1ccc(O)c(/C=N/NC(=O)CN2CCCC2)c1	50µM*	-12%	71µM*	1%	55%	27%
CC1(C(=O)NC2CCCC2)CCC(=O)N1CCCn1ccnc1 (stereo not drawn)	·	·	·	-12%	·	·
CCOC(=O)c1cc2c(ccn2C)n1CC(=O)N1CCC(Cc2ccccc2)CC1	25µM*	-11%	35µM*	-9%	?	40µM*
O=C(CSc1nnc2ccccn12)NC(=O)NC1CCCC1	-1%	11%	-3%	-6%	21%	8%[59 µM]
COC1=C/C(=C/c2c(O)c(C#N)c3ccccn23)C=CC1=O	50µM*	?	22µM*	-18%	?	?
Cc1ccc(NC(=O)CN2CCN(C3CCCCC3)C(=O)C2=O)cc1C	-4%	15%	0%	·	22%	8%[59 µM]
COC(=O)c1ccccc1NC(=S)NC(NC(=O)c1ccccc1[N+](=O)[O-])C(Cl)(Cl)Cl (stereo not drawn)	1%	-22%	-20%[57.1 µM]	27µM*	1%	3.5µM*
O=C(O)C(c1ccccc1)N1C(=O)/C(=C\c2ccc(-c3ccc(Br)cc3)o2)SC1=S (stereo not drawn)	20µM*	?	20µM*	-9%	?	40µM*
